The full data set covers some 7,900 targets. This sample favours those with a hit. About 0.6% of all pairs of compound and target were hits.

UniProt Q96G46, sequence (Q96G46 whole entry, looked up): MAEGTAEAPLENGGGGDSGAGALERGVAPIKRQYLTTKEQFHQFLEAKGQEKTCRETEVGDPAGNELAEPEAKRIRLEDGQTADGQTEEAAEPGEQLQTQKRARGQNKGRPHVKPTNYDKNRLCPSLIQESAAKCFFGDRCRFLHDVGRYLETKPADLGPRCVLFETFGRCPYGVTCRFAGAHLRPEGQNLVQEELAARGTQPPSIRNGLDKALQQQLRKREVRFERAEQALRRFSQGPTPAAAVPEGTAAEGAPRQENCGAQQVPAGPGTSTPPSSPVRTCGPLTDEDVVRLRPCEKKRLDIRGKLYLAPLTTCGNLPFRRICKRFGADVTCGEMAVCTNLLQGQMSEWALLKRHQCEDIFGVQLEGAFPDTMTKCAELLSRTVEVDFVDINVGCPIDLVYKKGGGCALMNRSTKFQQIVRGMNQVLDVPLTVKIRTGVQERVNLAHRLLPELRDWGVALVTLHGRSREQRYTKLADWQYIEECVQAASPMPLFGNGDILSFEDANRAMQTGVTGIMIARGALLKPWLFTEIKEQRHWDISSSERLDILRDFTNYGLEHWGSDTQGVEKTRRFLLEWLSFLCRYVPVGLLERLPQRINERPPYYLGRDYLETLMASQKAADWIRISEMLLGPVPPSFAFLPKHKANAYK
UniProt Q2TBE0, sequence (Q2TBE0 whole entry, looked up): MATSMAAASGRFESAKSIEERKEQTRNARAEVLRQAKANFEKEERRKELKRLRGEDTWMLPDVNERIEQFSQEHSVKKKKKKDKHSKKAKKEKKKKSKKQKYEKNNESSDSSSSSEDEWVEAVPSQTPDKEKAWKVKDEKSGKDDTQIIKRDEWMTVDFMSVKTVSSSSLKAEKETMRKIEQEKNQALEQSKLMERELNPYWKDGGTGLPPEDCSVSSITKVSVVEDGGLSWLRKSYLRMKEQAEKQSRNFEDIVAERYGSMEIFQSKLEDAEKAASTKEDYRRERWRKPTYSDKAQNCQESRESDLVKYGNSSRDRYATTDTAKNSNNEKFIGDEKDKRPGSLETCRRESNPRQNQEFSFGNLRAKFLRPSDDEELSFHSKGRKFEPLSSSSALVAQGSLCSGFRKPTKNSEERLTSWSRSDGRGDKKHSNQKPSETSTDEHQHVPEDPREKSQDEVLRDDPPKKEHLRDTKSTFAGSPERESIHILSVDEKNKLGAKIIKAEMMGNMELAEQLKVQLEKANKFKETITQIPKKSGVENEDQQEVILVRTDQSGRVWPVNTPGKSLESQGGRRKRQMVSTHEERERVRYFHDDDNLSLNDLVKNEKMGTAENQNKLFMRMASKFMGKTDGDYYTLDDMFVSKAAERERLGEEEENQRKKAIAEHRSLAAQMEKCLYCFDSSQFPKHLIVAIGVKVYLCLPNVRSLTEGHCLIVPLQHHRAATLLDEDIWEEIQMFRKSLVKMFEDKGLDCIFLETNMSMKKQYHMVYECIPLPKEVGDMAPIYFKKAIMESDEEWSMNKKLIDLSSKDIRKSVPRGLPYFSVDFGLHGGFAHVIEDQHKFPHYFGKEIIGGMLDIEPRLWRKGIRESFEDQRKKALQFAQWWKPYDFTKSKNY
UniProt P25774, sequence (P25774 whole entry, looked up): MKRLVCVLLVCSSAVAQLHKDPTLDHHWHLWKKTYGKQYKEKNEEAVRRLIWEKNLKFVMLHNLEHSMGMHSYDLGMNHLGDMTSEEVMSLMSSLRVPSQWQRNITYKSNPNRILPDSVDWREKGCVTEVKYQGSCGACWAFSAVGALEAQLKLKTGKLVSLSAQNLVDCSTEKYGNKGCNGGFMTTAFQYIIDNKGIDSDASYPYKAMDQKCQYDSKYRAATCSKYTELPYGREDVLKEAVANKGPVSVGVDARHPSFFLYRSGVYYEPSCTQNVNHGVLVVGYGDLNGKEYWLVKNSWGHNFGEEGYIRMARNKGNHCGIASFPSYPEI
UniProt A1L3X0, sequence (A1L3X0 whole entry, looked up): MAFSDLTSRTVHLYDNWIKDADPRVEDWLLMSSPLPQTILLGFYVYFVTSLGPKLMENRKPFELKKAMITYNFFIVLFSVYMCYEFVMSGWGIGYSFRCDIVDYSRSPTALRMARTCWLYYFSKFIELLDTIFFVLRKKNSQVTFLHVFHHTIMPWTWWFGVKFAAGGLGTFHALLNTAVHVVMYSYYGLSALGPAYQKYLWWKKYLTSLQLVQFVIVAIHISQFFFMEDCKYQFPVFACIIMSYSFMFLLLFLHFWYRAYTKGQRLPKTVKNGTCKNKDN
UniProt P32519, sequence (P32519 whole entry, looked up): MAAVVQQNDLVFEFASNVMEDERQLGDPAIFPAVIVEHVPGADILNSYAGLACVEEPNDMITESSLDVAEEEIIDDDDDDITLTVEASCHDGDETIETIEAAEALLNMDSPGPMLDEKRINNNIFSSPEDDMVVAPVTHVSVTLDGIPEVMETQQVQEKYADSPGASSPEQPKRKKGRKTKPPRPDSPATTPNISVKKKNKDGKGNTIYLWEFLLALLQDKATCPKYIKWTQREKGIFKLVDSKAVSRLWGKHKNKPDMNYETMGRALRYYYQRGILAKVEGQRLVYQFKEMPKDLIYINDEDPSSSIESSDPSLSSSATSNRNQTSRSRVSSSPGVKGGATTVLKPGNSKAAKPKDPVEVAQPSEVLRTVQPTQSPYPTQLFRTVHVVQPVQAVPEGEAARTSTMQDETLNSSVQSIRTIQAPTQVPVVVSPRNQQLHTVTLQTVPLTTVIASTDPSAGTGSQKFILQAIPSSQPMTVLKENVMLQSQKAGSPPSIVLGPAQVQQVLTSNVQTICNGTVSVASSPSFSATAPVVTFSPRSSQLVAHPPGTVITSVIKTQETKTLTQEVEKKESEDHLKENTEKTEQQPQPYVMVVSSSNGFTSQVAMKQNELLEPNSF
UniProt Q96RI0, sequence (Q96RI0 whole entry, looked up): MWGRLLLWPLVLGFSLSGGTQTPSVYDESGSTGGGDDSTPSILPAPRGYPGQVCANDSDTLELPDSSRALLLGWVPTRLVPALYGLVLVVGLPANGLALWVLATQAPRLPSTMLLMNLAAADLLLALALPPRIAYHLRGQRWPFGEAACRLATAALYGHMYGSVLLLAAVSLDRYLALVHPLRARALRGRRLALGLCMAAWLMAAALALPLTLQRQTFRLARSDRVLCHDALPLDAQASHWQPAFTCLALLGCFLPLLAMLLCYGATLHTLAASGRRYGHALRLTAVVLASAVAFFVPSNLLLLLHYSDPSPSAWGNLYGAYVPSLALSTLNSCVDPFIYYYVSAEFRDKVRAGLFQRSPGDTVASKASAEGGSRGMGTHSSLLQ
UniProt Q96FC9, sequence (Q96FC9 whole entry, looked up): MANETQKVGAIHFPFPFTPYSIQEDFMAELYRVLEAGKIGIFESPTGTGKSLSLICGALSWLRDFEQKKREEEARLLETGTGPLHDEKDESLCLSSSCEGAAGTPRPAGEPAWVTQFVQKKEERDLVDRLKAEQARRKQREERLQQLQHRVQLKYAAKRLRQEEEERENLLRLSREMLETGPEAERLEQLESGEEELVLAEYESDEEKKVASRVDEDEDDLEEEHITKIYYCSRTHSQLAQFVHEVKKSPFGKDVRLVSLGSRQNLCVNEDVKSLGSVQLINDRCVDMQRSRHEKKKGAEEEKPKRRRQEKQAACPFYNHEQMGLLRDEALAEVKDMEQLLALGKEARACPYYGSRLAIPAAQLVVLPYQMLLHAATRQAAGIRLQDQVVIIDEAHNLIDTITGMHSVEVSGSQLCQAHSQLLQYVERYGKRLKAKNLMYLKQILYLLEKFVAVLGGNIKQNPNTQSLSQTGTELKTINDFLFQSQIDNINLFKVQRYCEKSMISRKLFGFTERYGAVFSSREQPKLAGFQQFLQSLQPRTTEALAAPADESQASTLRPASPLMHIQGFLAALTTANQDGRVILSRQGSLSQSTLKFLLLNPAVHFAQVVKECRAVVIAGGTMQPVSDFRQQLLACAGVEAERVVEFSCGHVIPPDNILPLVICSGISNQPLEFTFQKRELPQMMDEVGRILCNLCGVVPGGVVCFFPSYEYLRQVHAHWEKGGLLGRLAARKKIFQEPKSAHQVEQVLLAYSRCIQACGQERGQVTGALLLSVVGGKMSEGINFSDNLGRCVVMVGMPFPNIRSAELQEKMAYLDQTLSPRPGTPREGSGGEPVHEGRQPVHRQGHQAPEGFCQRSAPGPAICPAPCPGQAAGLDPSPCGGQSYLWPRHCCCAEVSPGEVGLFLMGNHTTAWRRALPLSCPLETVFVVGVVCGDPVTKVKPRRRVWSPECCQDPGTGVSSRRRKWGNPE
UniProt Q13409, sequence (Q13409 whole entry, looked up): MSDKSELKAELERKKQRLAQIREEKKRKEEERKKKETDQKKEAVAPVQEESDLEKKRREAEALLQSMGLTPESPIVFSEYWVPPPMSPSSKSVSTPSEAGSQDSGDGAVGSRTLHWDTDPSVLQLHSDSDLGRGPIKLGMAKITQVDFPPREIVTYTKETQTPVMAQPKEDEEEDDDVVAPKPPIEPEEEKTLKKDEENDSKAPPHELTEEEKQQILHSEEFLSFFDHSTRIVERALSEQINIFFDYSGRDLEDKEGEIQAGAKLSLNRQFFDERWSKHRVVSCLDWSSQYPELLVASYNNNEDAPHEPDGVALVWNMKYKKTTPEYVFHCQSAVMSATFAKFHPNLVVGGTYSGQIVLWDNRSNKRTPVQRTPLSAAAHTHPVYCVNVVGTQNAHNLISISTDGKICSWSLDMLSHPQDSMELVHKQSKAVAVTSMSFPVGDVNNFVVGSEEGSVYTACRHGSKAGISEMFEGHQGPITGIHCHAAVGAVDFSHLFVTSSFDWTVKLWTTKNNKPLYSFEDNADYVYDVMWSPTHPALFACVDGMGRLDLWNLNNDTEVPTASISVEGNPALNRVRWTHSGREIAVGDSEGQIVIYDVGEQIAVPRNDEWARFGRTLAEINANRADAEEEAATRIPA
UniProt Q8NBI2, sequence (Q8NBI2 whole entry, looked up): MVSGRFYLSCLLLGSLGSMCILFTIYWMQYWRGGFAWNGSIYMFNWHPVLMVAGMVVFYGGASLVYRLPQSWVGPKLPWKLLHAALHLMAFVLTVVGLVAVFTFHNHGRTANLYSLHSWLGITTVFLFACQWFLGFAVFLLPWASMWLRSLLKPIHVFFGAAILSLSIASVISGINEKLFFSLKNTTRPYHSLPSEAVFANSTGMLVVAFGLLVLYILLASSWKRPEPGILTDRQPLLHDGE

Compound in this assay: Cc1sc2c(c1C)C(c1ccc(Cl)cc1)=N[C@@H](CC(=O)OC(C)(C)C)c1nnc(C)n1-2
Put plainly: log2 fold change, soluble protein after heating vs DMSO (PISA); higher = thermal stabilisation; K562 cells, 10 uM, 30 min; active = over 0.2 and 3.5 SD of the protein, either way, in both replicates (recomputed). The procedure, abridged: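 K562 cells at 2×10^6 cells/mL were given 10 μM compound for 30 min. Aliquots then went through 3 min of heating across 48°C-58°C, were pooled, and were extracted in PBS with 0.5% NP-40 at 4°C, and the supernatant after 21,000xg for 90 min was quantified by TMTpro 16plex LC-MS/MS with channel sums equalised. Thermal stability relative to control samples, from duplicates, is given as log2 fold change.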
On to ENTPD7 (UniProt Q9NQZ7), for which the log2 fold change is 0.173 (inactive).
On to CYP24A1 (UniProt Q07973), for which the log2 fold change was 0.266 (inactive).
For F2RL3 (UniProt Q96RI0) the value was -0.197 (inactive).
For the target DHRS13 (UniProt Q6UX07), the log2 fold change was 0.218 (inactive).
In the case of ERF (UniProt P50548), the log2 fold change was -0.515 (inactive).
EEF1D isoform 3 (UniProt P29692): the log2 fold change was -0.694 (inactive).
Consider EIF4G1 (UniProt Q04637), for which the log2 fold change was 0.098 (inactive).
Turning to FAM117B (UniProt Q6P1L5), the log2 fold change was -0.097 (inactive).
In the case of FAM207A (UniProt Q9NSI2), the log2 fold change is 0.021 (inactive).
For CWF19L2 (UniProt Q2TBE0) the value was 0.028 (inactive); for ELOVL7 (UniProt A1L3X0), -0.066 (inactive).
On to FAM3A (UniProt P98173), for which the log2 fold change was -0.051 (inactive).
For DDX27 (UniProt Q96GQ7) the value was 0.12 (inactive).
Under EIF3J isoform 2 (UniProt O75822) stands 0.049 (inactive); under DDX11 (UniProt Q96FC9), 0.059 (inactive).
In the case of DYNC1I2 isoform 2 (UniProt Q13409), the log2 fold change was -0.068 (inactive).
Turning to ELF1 (UniProt P32519), the log2 fold change was 0.017 (inactive).
For DCP2 (UniProt Q8IU60) the value was 0.077 (inactive); for DUS3L (UniProt Q96G46), -0.007 (inactive); for CTSS (UniProt P25774), -0.192 (inactive).
As to EIF2AK3 (UniProt Q9NZJ5), the log2 fold change was -0.196 (inactive).
CYB561A3 isoform 2 (UniProt Q8NBI2): the log2 fold change is -0.075 (inactive).

(Values after the supplement of paper PMC10849652.)
